The values below come from PubChem BioAssay AID504651 (National Center for Advancing Translational Sciences (NCATS), 2011).

The campaign covered roughly 360,000 compounds. About 130 (0.036%) were called active. Rule as the data show it: active = potentiation above about 30%; inactive = the rest. Many of the other results were omitted from the sample, so actives are more common in it than they were.

The target of this experiment is D(1A) dopamine receptor (Homo sapiens) (UniProt P21728). The experiment is described as follows: Potentiators of Human D1 Dopamine Receptor: qHTS. Also: 0% is about no effect. The conditions noted are these: HEK293 TREx D1 cells, calcium flux, dopamine EC20 potentiation; at 10 µM; active compounds read high. The source says: Dopamine receptors (DARs) are involved in the etiology and/or therapy of a number of neuropsychiatric and endocrine disorders. For instance, all receptor-based antiparkinsonian drugs work via stimulating the D1 DAR subtype whereas all FDA-approved antipsychotic agents are antagonists of this receptor. […] There are three different types of allosteric modulators that we are seeking, two of which will stimulate or augment receptor signaling, allosteric agonists and potentiators, while the third, allosteric antagonists, will attenuate receptor signaling. The present primary screening assay measures compound potentiation of an EC20 dopamine response by tracking calcium flux in a […], inducible Hek293 Trex D1 cell line.
D(1A) dopamine receptor (Homo sapiens), sequence (P21728 whole entry, looked up): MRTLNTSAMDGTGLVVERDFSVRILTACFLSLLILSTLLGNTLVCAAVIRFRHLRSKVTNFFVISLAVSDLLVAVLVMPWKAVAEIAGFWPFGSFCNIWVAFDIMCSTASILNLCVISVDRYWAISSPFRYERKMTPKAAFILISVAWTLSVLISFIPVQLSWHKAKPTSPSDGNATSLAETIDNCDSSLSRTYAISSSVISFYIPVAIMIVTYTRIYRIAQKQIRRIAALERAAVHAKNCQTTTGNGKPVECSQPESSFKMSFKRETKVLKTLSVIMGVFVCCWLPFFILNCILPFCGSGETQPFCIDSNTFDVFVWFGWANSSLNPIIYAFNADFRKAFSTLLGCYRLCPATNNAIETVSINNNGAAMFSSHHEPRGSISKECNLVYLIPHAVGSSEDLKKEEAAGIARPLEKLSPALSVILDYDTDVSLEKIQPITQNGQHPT
NIH Chemical Genomics Center [NCGC]
NIH Molecular Libraries Probe Centers Network [MLPCN]
Assay Submitter (PI): David Sibley
Freshly passaged cells are plated in 1536 well black, clear bottom plates at a density of 4000 cells/well in 3 ul of complete media containing 1x tetracycline inducer. After an overnight incubation at 30 C in 5% CO2, cells are loaded with 2 ul of the no wash Calcium Assay Kit (ABD Bioquest) and incubated at room temperature for 30 to 90 minutes. A 10 cycle (1 second/cycle) baseline measurement is taken and then the FDSS online 1536 pintool delivers 23 nl of compound library (as well as dopamine controls) to the plate. The plate is measured for kinetically at 1 cycle/sec for 180 seconds and is considered to be the agonist portion of the assay (eg, compounds which activate a positive calcium response during this portion are flagged as potential agonists). Following the 180 second read, 1 ul of an EC20 of dopamine is delivered by an onboard pipette head. Measurements are taken kinetically for an additional 180 seconds.
(In general: Quantitative high-throughput screening tests each substance at several concentrations.)
With `Cc1ccc(C)c(Cn2c(=O)n(CCC(=O)NCc3ccc4c(c3)OCO4)c(=O)c3sccc32)c1`, the potentiation is 0.75% (inactive).

Turning to `Cc1ccccc1OCCC(=O)OCC(=O)NC(C)c1ccccc1` (stereo not given), the potentiation was -0.3% (inactive).

Regarding `O=C(Cn1cc(SCc2cccc(Cl)c2)c2ccccc21)N1CCCCC1`, the potentiation was -2.05% (inactive).

`O=c1n(Cc2cccc(C(F)(F)F)c2)c2ccccc2c2nc(-c3ccccc3)nn12`: the potentiation is 0.85% (inactive).

Turning to `Cn1nnnc1SCCCNCc1cccc(OCc2ccc(Cl)cc2)c1`, the potentiation was 0.9% (inactive).

On to `Cc1nc2ccn(Cc3cccs3)c(=O)c2cc1C(=O)NCc1ccc(Cl)cc1`, for which the potentiation is -6.65% (inactive).

Turning to `O=C(CCCn1c(=O)c2cccn2c2cccnc21)NCc1ccc(F)cc1`, the potentiation was -4.5% (inactive).

For `CCOc1ccc(N2CC(C)Cn3c2nc2c3c(=O)n(Cc3c(F)cccc3Cl)c(=O)n2C)cc1` (stereo not given), the potentiation is 1.1% (inactive).

Turning to `CC(C)c1ccc(C2CC(=O)N3CN(C4CCCCC4)CSC3=C2C#N)cc1` (stereo not given), the potentiation is 9.05% (inactive).

Consider `Cc1ccc(S(=O)(=O)NC(N)=NCCC[C@@H](NC(=O)CNC(=O)c2ccccc2)C(=O)Nc2cc(C(F)(F)F)ccc2Cl)cc1`, for which the potentiation was 5.3% (inactive).

As for `Cc1ccc(OCC(=O)Nc2ccccc2C(=O)NC2CC2)cc1`, the potentiation was -0.15% (inactive).

Turning to `Cc1ccc(CNC(=O)Cn2c(=O)ccc3cc(S(=O)(=O)N4CCCC4)ccc32)cc1`, the potentiation is -0.25% (inactive).

For `Cc1nc(SCC(=O)N2CCN(c3ccccc3)CC2)[nH]c(=O)c1C`, the potentiation was 5.55% (inactive).

In the case of `O=C(COc1ccc(Cl)cc1)N(Cc1ccco1)Cc1ccco1`, the potentiation is 1.05% (inactive).

Consider `CCCCS(=O)(=O)c1oc(-c2cccs2)nc1S(=O)(=O)c1ccccc1`, for which the potentiation was -0.2% (inactive).

On to `Cc1ccc(Cl)cc1N1CCN(C(=O)CN2C(=O)COc3ccc(S(=O)(=O)N4CCOCC4)cc32)CC1`, for which the potentiation was 4.75% (inactive).

For `CN(C)c1ccc(C(=O)NCC(=O)OC(C(=O)Nc2cc(C(F)(F)F)ccc2Cl)c2ccccc2)cc1` (stereo not given), the potentiation was -1.25% (inactive).

As to `Cc1cccc(Cn2c(=O)n(CCC(=O)NCCc3ccc(Cl)cc3)c(=O)c3sccc32)c1`, the potentiation was 0.55% (inactive).

For `CC(C)Cn1c(=O)c2ccccc2n2c(CCC(=O)N3CCN(c4cccc(Cl)c4)CC3)nnc12`, the potentiation is -1.35% (inactive).

Consider `O=C(NCc1nnc(C(=O)Nc2ccc(C(F)(F)F)cc2Cl)o1)c1ccccc1`, for which the potentiation was -8.2% (inactive).

Take `Brc1ccc2c(c1)NC(c1cccnc1)=NC(c1ccccc1)=N2`: the potentiation is 35.8% (active).

On to `CN=C1S/C(=C\c2ccc(Sc3ccc(Cl)cc3)o2)C(=O)N1C`, for which the potentiation is 5.08% (inactive).

Consider `CCOc1ccc(S(=O)(=O)c2cn(Cc3ccc(OC)cc3)c3ccc(F)cc3c2=O)cc1`, for which the potentiation was -1.95% (inactive).

Consider `COc1ccc(-n2ccn(CC(=O)Nc3ccc(C)c(C)c3)c(=O)c2=O)cc1OC`, for which the potentiation was -0.8% (inactive).

For the compound `CCN1C(=O)c2ccccc2S(=O)c2ccc(C(=O)NCc3ccc(F)cc3)cc21` (stereo not given), the potentiation is 3% (inactive).

`COc1ccc(OC)c(-c2nc(C(N)=O)c3c(n2)n(-c2ccc4c(c2)OCO4)c(=O)n3C)c1`: the potentiation was 0.75% (inactive).

For the compound `CN(C(=O)c1ccc2c(c1)N(Cc1cccc(Cl)c1)C(=O)c1ccccc1S2=O)C1CCCCC1` (stereo not given), the potentiation was 0.2% (inactive).

In the case of `Cc1cccc(C)c1-n1ncc(C(=O)NCCCN2CCCCC2)c1C1CCN(C(=O)OC(C)(C)C)CC1`, the potentiation is 31.8% (active).

On to `Cc1ccc(NC(=O)c2oc3ccc(S(=O)(=O)N4CCCCC4)cc3c2C)cc1Cl`, for which the potentiation is 3.15% (inactive).

Consider `O=[S+]([O-])(c1ccc2c(c1)OCCO2)N1CCN([S+](=O)([O-])c2c(Cl)cc(Cl)cc2Br)CC1`, for which the potentiation is -3.2% (inactive).

As for `CCc1ccc(CN(Cc2ccco2)C(=O)c2ccccc2Cl)cc1`, the potentiation was -2.55% (inactive).

As to `COc1ccccc1-c1cc(C(F)(F)F)nc(S(=O)(=O)CCCC(=O)Nc2ccc(F)cc2F)n1`, the potentiation is -0.1% (inactive).

Consider `Cc1cc(NS(=O)(=O)c2ccc3oc(=O)c4ncn(C)c4c3c2)ccc1Br`, for which the potentiation was -5.95% (inactive).

With `COc1ccc(N2CCN(C(=O)c3c(C)oc4nc(C)nc(N5CCCC5)c34)CC2)cc1`, the potentiation was -1.55% (inactive).

`Cc1c(Cl)cccc1NC(=O)c1noc2c1CCCC2`: the potentiation is 2.2% (inactive).

For `COc1ccc2c(Sc3ccc(C)cc3)c(C(=O)NC(C)c3ccccc3)[nH]c2c1` (stereo not given), the potentiation is -3.25% (inactive).

For the compound `CCCN1CCN(CCCNC(=O)c2ccc3nc(Cc4ccccc4)oc3c2)CC1`, the potentiation is -0.6% (inactive).

Regarding `Cc1ccc(-c2nc(SCc3ccc(Br)cc3)n3[nH]c(=O)cc3n2)cc1`, the potentiation is -0.15% (inactive).

As to `CCCOc1ccc(NC(=O)CC2C(=O)N(c3ccccc3)C(=O)N2Cc2ccco2)cc1` (stereo not given), the potentiation is -2.9% (inactive).

In the case of `COc1cccc(CNC(=O)c2ccc3c(c2)N(Cc2ccc(C(F)(F)F)cc2)C(=O)c2ccccc2S3)c1OC`, the potentiation was -5.65% (inactive).

For the compound `Cc1cc2c(s1)c1cnn(Cc3c(F)cccc3Cl)c(=O)c1n2C`, the potentiation was -3.2% (inactive).

Take `Cc1ccc(S(=O)(=O)N2CCc3cc(C(=O)Nc4ccc(Cl)cc4C)ccc32)cc1`: the potentiation is -2.8% (inactive).

Take `COc1cc(OC)cc(C(=O)N[C@H](C(=O)OCC(=O)NC(C)c2ccccc2)C(C)C)c1` (stereo not given in full): the potentiation is 36.6% (active).

For `O=C1C(F)N([S+](=O)([O-])c2ccc3c(c2)OCCO3)CCN1[S+](=O)([O-])c1c(F)cccc1F` (stereo not given), the potentiation was 5.45% (inactive).

As to `CCOc1ccc(C2C(C#N)=C(N)N(N(C)C)C3=C2C(=O)CCC3)cc1` (stereo not given), the potentiation was -0.15% (inactive).

For the compound `O=C(COc1ccccc1)NCc1ccc2c(c1)CCN2C(=O)c1ccc(F)cc1`, the potentiation was -2.1% (inactive).

`Cn1c(=O)n(Cc2c(F)cccc2Cl)c(=O)c2c1nc1n2CCN1c1ccc(F)cc1`: the potentiation is -3.15% (inactive).

With `O=S(=O)(c1ccc2c(c1)OCCO2)N1CCN(S(=O)(=O)c2cc(F)ccc2F)CC1`, the potentiation was -0.7% (inactive).

In the case of `O=S(=O)(c1ccc2c(c1)OCCCO2)N1CCN(S(=O)(=O)c2c(F)cccc2F)CC1`, the potentiation was -3.35% (inactive).

Regarding `CCC(=O)N1CCc2cc(CNS(=O)(=O)c3ccc(Br)s3)ccc21`, the potentiation was -0.5% (inactive).

As for `CCc1ccc(S(=O)(=O)c2nnn3c2nc(N2CCN(CC)CC2)c2sccc23)cc1`, the potentiation was 1.1% (inactive).

With `O=C(CCS(=O)(=O)c1ccccc1)N(Cc1cccnc1)c1nc2c(F)cccc2s1`, the potentiation was -1.7% (inactive).

`CCOc1cc(C2c3c(-c4ccc(Br)cc4)n[nH]c3C(=O)N2c2ccc(Cl)cc2)ccc1O` (stereo not given): the potentiation is 1.25% (inactive).

In the case of `COc1cc(CN(CC2CCCO2)C(=O)c2ccccc2F)cc(OC)c1OC` (stereo not given), the potentiation is 5% (inactive).

On to `CN1CCN(c2ccccc2NC(=O)COc2ccc(C3CCCCC3)cc2)CC1`, for which the potentiation was 37.7% (active).

As to `CC(C)(C)OC(=O)N1CCC(c2c(C(=O)N3CCc4ccccc4C3)cnn2-c2ccc(F)cc2)CC1`, the potentiation is -4.3% (inactive).

Turning to `Cc1ccc(NC(=O)c2ccc(CN3CC(=O)N4CCCCC4C3=O)cc2)c(Cl)c1` (stereo not given), the potentiation was 1.5% (inactive).

Turning to `COc1ccc([N+](=O)[O-])cc1-c1nc2ccccc2nc1-c1ccccc1`, the potentiation is 30.4% (active).

Take `O=C(CNC(=O)c1ccc(Cl)cc1Cl)OC(C(=O)Nc1cc(C(F)(F)F)ccc1Cl)c1ccccc1` (stereo not given): the potentiation is -4% (inactive).

As for `Cc1c(CCNC(=O)c2ccc(C(F)(F)F)cc2)sc2nc(-c3ccc(F)cc3)nn12`, the potentiation was -2.3% (inactive).

For `N#CN1CCC(NC(=O)c2ccc(F)cc2)CC1`, the potentiation is -0.05% (inactive).

With `CCOc1ccccc1NC(=O)CSc1ncc(S(=O)(=O)c2ccc(C(C)(C)C)cc2)c(=O)[nH]1`, the potentiation was 2.25% (inactive).

For `COC(=O)c1ccc(C2C(C(=O)Nc3ccccc3)=C(C)Nc3nc4ccccc4n32)cc1` (stereo not given), the potentiation is -1.75% (inactive).

On to `O=C(c1ccc2c(c1)N(Cc1ccc(Cl)cc1)C(=O)c1ccccc1S2(=O)=O)N1CCCCC1`, for which the potentiation is -1.9% (inactive).

Regarding `Cc1ccc(SCC(=O)Nc2ccc3oc(-c4ccccc4F)nc3c2)cc1`, the potentiation was -1.1% (inactive).

Consider `CCCS(=O)(=O)c1ncc(Cl)c(C(=O)Nc2scc(-c3ccccc3)c2C(=O)OCC)n1`, for which the potentiation was -3.7% (inactive).

As for `Cn1nnnc1Sc1ncnc2scc(-c3ccccc3[N+](=O)[O-])c12`, the potentiation was 9.9% (inactive).

For the compound `CCc1ccccc1NC(=O)CSc1nnc(-c2ccccc2)c(-c2ccccc2)n1`, the potentiation is 1% (inactive).

With `Nn1c(SCC(=O)NC2CCCC2)nnc1-c1ccccc1F`, the potentiation was -7.1% (inactive).

`O=C(CSc1nccn1Cc1ccc(Cl)cc1)NCc1ccccc1`: the potentiation is 0.3% (inactive).

As for `CCn1c2ccccc2c2nnc(SCC(=O)O)nc21`, the potentiation was -1.3% (inactive).

As to `COc1ccc(Cl)cc1NC(=O)Cn1c(=O)c2ccccc2n2nncc12`, the potentiation was 1.65% (inactive).

For `Cc1ccc(Cn2c(C)c3cnn(CC(=O)NCc4ccccc4)c(=O)c3c2C)cc1`, the potentiation was -1.5% (inactive).

For the compound `CCOc1ccc(-c2cc3nc(C4CCN(C(=O)OC(C)(C)C)CC4)c(C(=O)Nc4ccc(C(=O)OC)cc4)cn3n2)cc1`, the potentiation was -0.6% (inactive).

As to `COc1ccccc1N1CCN(C(CNC(=O)C(=O)NCc2ccc(C)cc2)c2cccnc2)CC1` (stereo not given), the potentiation was 3.55% (inactive).

`Cc1ccc(-c2cc(N)n(Cc3cccc(Cl)c3)n2)cc1`: the potentiation was -4.4% (inactive).

On to `Cc1cccc(NC(=O)C2CCCN2S(=O)(=O)c2cccc3nsnc23)c1C` (stereo not given), for which the potentiation was -2.95% (inactive).

Take `O=C(Nc1nc2c(s1)CCCC2)c1ccccc1F`: the potentiation was 0.5% (inactive).

As for `CCOc1ccc(N(Cc2ccccc2)C(=O)c2nc(S(C)(=O)=O)ncc2Cl)cc1`, the potentiation is -0.05% (inactive).

Consider `O=C(NCC12CC3CC(CC(C3)C1)C2)c1cc2nc(-c3ccccc3)cc(C(F)(F)F)n2n1`, for which the potentiation was 0.55% (inactive).

`CCN1CCN(CCCNC(=O)c2cnn(-c3ccc(C)cc3C)c2C2CCN(C(=O)OC(C)(C)C)CC2)CC1`: the potentiation was -2.55% (inactive).

With `Cc1cc(C)cc(NC(=O)c2cnc3sc(N4CCCC4)nn3c2=O)c1`, the potentiation was -4.45% (inactive).

For the compound `Cc1noc(C)c1-c1ccc2ncnc(NCc3ccc(F)c(F)c3)c2c1`, the potentiation was -4.15% (inactive).

`Cc1ccc(C(=O)NC2CCN(C#N)CC2)cc1`: the potentiation is -6.15% (inactive).

For `NS(=O)(=O)c1ccc(-c2ccc(/C=C3\SC(=O)NC3=O)o2)cc1`, the potentiation was 0.85% (inactive).
